Compounds without any hit were thinned out: in the full panel of roughly 83,000, 20% have a hit.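 Cells were grown in 96-well plates and exposed to the test compound at a single concentration for 48 hours; results are reported as percent growth, with values below 10 considered active.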 Values without a mark were called inactive. Calls of active or inactive are those of the source.

The subject of the experiment is BT-549 breast. As to the kind of experiment: NCI-60 one-dose screen, 48 h (100 = growth as untreated, 0 = no growth, -100 = all killed). The conditions noted are these: 10 µM unless noted. How it is done:
Growth inhibition of the BT-549 human tumor cell line is measured as a screen for anti-cancer activity. Cells are grown in 96 well plates and exposed to the test compound for 48 hours. Compounds are tested at a single concentration, which is 10^-5 M for most compounds. The reported endpoint is percent growth (GI% or GIPRCNT), where numbers from 0 - 100% represent growth inhibition, and numbers from -100% - 0 represent cell death. For example, a value of 40 represents 60% growth inhibition. A value of 0 means no net growth occurred over the course of the experiment. A value of -40 indicates 40% of cells at the beginning of the experiment died by the end of the experiment. A value of -100 means all cells are dead at the end of the experiment.
NCI-60 Human Tumor Cell Lines Screen was performed using the standard one-dose NCI protocol, which is described in more detail at https://dtp.cancer.gov/discovery_development/nci-60/default.htm.
Compounds with GIPRCNT values below 10 were considered active. Activity score was based on GIPRCNT using the following formula: […]
Score is 0 for GIPRCNT values of 100 or above, 50 for GIPRCNT values of 0, and 100 for GIPRCNT values of -100.
For the compound `COc1cc2c(=O)n(CCCN(C)C)c3c4cc5c(cc4ccc3c2cc1OC)OCO5`, the growth was 47.8%.
Turning to `N/C(=N\C(N)=N\c1nc2ccccc2s1)c1ccnc(Br)c1`, the growth is 41.9%.
With `C=C1C(=O)O[C@H]2[C@H]1CC/C(COC(=O)NCc1c[nH]c3ccc(Br)cc13)=C\CC[C@@]1(C)O[C@@H]21`, the growth was -52.3% (active).
Turning to `COc1ccc(C(=O)NNc2nc(Cl)nc(N3CCN(C(c4ccccc4)c4ccccc4)CC3)n2)cc1`, the growth was 52.2%.
In the case of `C=C1C(=O)O[C@H]2[C@H]1CC/C(C(=O)NCCCCCNC(=O)/C1=C/CC[C@@]3(C)O[C@H]3[C@H]3OC(=O)C(=C)[C@@H]3CC1)=C\CC[C@@]1(C)O[C@@H]21`, the growth was 98.2%.
Under `CCOC(=O)Nc1ccc(-c2ccc3c(c2)NC(=O)/C3=C\c2ccc[nH]2)cc1` stands 56.4%; under `COc1cc(C2C3=C(COC3=O)N(CCO)c3cc4c(cc32)CCC4)cc(OC)c1OC` (stereo not given), -9.83% (active); under `O=c1[nH]nc(-c2ccccc2)c2sc3ncc(-c4ccc(Br)cc4)n3c12`, 52.1%.
The figure for `Cc1ccc(S(=O)(=O)NNC(=O)/C(=C\c2ccc(Cl)cc2)c2nc3ccccc3s2)cc1` is 106%.
Under `N/C(=N\C(N)=N\c1nc2ccccc2s1)c1cnccn1` stands 38.3%.
On to `O=[N+]([O-])c1cc(Br)c2cccc3c2c1CC3`, for which the growth was 114%.
The figure for `O=c1ccc(-c2nc(N3CCOCC3)c3ccccc3n2)c[nH]1` is 97.4%; for `O=C(NCCNc1nccc(-c2c(-c3cccc(F)c3)nc3sccn23)n1)c1ccc(Cl)cc1` it is 75.9%; for `O=[N+]([O-])CC(c1ccccc1)c1c[nH]c2ccccc12` (stereo not given) it is 56.6%.
As for `COc1ccc(NC(N)=NCCCOc2ccc(F)cc2)cc1`, the growth was 67.3%.
The figure for `O=[N+]([O-])CC(c1ccccc1F)c1c[nH]c2ccccc12` (stereo not given) is 73.8%.
In the case of `CNCCn1c(=O)c2cc(OC)c(OC)cc2c2ccc3cc4c(cc3c21)OCO4`, the growth is -19.8% (active).
With `COc1ccc(/C=C2\Oc3cc(OCCCCCN4CCCCC4)ccc3C2=O)cc1OC`, the growth is 69.4%.
Under `COC(=O)C(CC=O)C(=O)C(=O)Nc1cccc(C(F)(F)F)c1` (stereo not given) stands 101%; under `COc1ccc(N2CCN(c3ccc(NC4=C(Cl)C(=O)c5ncccc5C4=O)cc3)CC2)cc1`, 47.8%.
For `C#CCNC(=O)c1cccc2c1cc(C)n2-c1nc2c(c(NCc3ccccc3)n1)CCCC2`, the growth is -38.7% (active).
Regarding `COc1ccc(Cc2cnc(NC(=O)c3ccc4c(c3)OCCO4)s2)cc1`, the growth was 43.6%.
For the compound `CC(=O)c1ccc(NS(=O)(=O)c2cccc(C(=O)Nc3ccc(Br)cc3)c2)cc1`, the growth is 48.3% [25 µM].
On to `O=C(/C=C/c1ccc(F)cc1)c1ccc(NC(=O)N2CCN(c3cc4c(cc3F)c(=O)c(C(=O)O)cn4C3CC3)CC2)cc1`, for which the growth was 75.7%.
Regarding `CCOc1cccc(-c2nc(N)nc(Nc3ccccc3SSc3ccccc3Nc3nc(N)nc(-c4cccc(OCC)c4)n3)n2)c1`, the growth was 78.7%.
Consider `O=C1OC(Cc2ccccc2)C1c1ccccc1` (stereo not given), for which the growth is 95.1%.
`COc1cc2oc(-c3cccc(C(=O)Nc4ccc5c(c4)OCO5)c3)cc(=O)c2c(O)c1OC`: the growth is 84%.
Under `COc1ccccc1NC(=O)C1CC(c2ccc(F)cc2)=NO1` (stereo not given) stands 112%; under `O=C1Nc2ccc(F)cc2/C1=C\c1c(-c2ccccc2)nc2ccccn12`, 65.9%; under `CCSCC1CC(O)(c2ccccc2)CC(c2ccc(F)cc2)O1` (stereo not given), -0.126% (active).
The figure for `C[C@H]1[C@H](C)CC[C@]2(C(=O)NCC#CCN3CCN(C)CC3)CC[C@]3(C)C(=CC[C@@H]4[C@@]5(C)Cc6c([nH]c7ccccc67)C(C)(C)[C@@H]5CC[C@]43C)[C@H]12` is 99.6%; for `CCCCNC(=O)Oc1ccc(/C(=C(\C)c2ccccc2)c2ccc(OCCN3CCCCC3)cc2)cc1` it is 62%.
On to `N#C/C(=C\c1cccc(C#N)c1)c1ccccc1`, for which the growth is 102%.
Under `CC1(C)CC[C@]2(C(=O)O)CC[C@]3(C)C(=CC[C@@H]4[C@@]5(C)Cc6c([nH]c7ccccc67)C(C)(C)[C@@H]5CC[C@]43C)[C@@H]2C1` stands 61.5%; under `O=C1c2c(c3c4cccc(F)c4[nH]c3c3ccc4ccccc4c23)C(=O)N1O`, 52.7%.
The figure for `O=C(Nc1ccccc1)Nc1ccc2cc3ccc(NC(=O)Nc4ccccc4)cc3nc2c1` is 86.2%; for `OCc1cnc2ccccc2c1NC1CCCCCC1` it is 105%.
With `COc1ccc(/C=C/c2nc(Nc3ccc(S(=O)(=O)Nc4nc(C)cc(C)n4)cc3)c3ccccc3n2)cc1`, the growth is 87.9%.
The figure for `COc1ccc(C/C(C)=C(/c2ccc(OCCCN(C)C)cc2)c2ccc(OC(C)=O)cc2)cc1` is 89%.
Under `O=C1Nc2ccccc2/C1=C\c1c(-c2ccccc2)nc2ccccn12` stands 45.3%.

Values taken from PubChem BioAssay (NCI).
